Results filed as inconclusive are left out. The source made the active and inactive calls. Calls follow the shape of the dose curve; as a rule, active = well fitted curve in the direction sought with a large enough effect; inconclusive = small, poorly fitted or top-dose-only effect, or another doubt; inactive = no such curve, though single readings can be large; an effect the other way counts as inactive or inconclusive.
What was measured:
[1] = qHTS assay to identify small molecule inhibitors of chordoma cells - UCH-2 (AID 1259356); also: series mostly up to about 46 µM; % is scaled to controls: 0 for no effect and ±100 for the full control effect
[2] = P-glycoprotein substrates identified in KB-8-5-11 adenocarcinoma cell line, qHTS therapeutic library screen (AID 1346987); conditions: outcome: dose series up to 44.5 µM; also: series mostly up to about 44 µM; % is scaled to controls: 0 for no effect and ±100 for the full control effect; nearly all actives have a fitted effect of over 65% in size
Procedure, shortened: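 KB-8-5-11: colchicine-selected sub-line of KB-3-1 over-expressing P-gp; assay medium lacked colchicine. 72 h drug exposure at 37 degree C, CellTiter-Glo.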

[3] = NS1 protein of Zika virus - qHTS assay to identify small molecule inhibitors in human HEK 293 cells (AID 1347053);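 also: series mostly up to about 46 µM; plate controls were infected untreated cells for no effect and uninfected cells for full effect; nearly all actives have a fitted effect of over 55% in size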
Procedure, shortened: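 Following 20 h seeding, HEK 293 cells took compound, then 1 h later ZIKV MR766 (MOI = 0.5). Incubation ran 24 h at 37 C before TR-FRET detection of NS1; a drop in signal indicates inhibition.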

[4] = qHTS of pediatric cancer cell lines to identify multiple opportunities for drug repurposing: Primary screen for TC32 cells (AID 1347089); also: % is scaled to controls: 0 for no effect and ±100 for the full control effect; nearly all actives have a fitted effect of over 60% in size
Procedure, shortened: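 Luminescent ATP read-out (CellTiter-Glo) of metabolically active TC32 cells after 48 h exposure. Concentration-response curves came from 11-point (MIPE, 0.78 nM–46 µM) or 8-point (NPC, 0.59 nM–46 µM) primary titrations; follow-up used 11 points.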

[5] = qHTS of pediatric cancer cell lines to identify multiple opportunities for drug repurposing: Primary screen for DAOY cells (AID 1347090);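 also: series mostly up to about 46 µM; plate controls were DMSO for no effect and bortezomib for full effect; nearly all actives have a fitted effect of over 55% in size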
Procedure, shortened: (§1)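 Viability measured as metabolically active cells via CellTiter-Glo luminescence following 48 hours of compound exposure, 11-point dilutions in confirmatory testing. 500-1,000 cells/well plated 5 hours before dosing; controls were DMSO and 2.3 µM bortezomib.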

[6] = qHTS of pediatric cancer cell lines to identify multiple opportunities for drug repurposing: Primary screen for A673 cells (AID 1347092); also: % is scaled to controls: 0 for no effect and ±100 for the full control effect; nearly all actives have a fitted effect of over 45% in size
Procedure, shortened: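 Cell viability of A673 measured by CellTiter-Glo ATP luminescence after 48 hours compound exposure. Dilution series spanned 0.78 nM to 46 µM (MIPE, 11-point) or 0.59 nM to 46 µM (NPC, 8-point); bortezomib 2.3 uM positive control.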

[7] = qHTS of pediatric cancer cell lines to identify multiple opportunities for drug repurposing: Primary screen for BT-37 cells (AID 1347094);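 also: series mostly up to about 57 µM; plate controls were DMSO for no effect and bortezomib for full effect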
Procedure, shortened: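 CRCs from 8- or 11-point titrations (lowest final 0.59 nM NPC, 0.78 nM MIPE). Cell viability: CellTiter-Glo after 48 h incubation, 15 min room-temperature development, luminescence imaging.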

[8] = qHTS of pediatric cancer cell lines to identify multiple opportunities for drug repurposing: Primary screen for SK-N-MC cells (AID 1347093);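 also: series mostly up to about 46 µM; plate controls were DMSO neutral control for no effect and bortezomib for full effect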
Procedure, shortened: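 Metabolically active cells were quantified by ATP-dependent luminescence (CellTiter-Glo, 15 min at room temperature) following 48 h treatment. Cells had been plated at 500-1,000 per well and settled for 5 h beforehand.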

[9] = qHTS of pediatric cancer cell lines to identify multiple opportunities for drug repurposing: Primary screen for SJ-GBM2 cells (AID 1347091);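 also: plate controls were DMSO neutral control for no effect and bortezomib for full effect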
Procedure, shortened: as §1

COC(=O)N/N=C/c1c[n+]([O-])c2ccccc2[n+]1[O-]
inactive: outcome [1] | outcome [2] | outcome [3] | outcome [4] | outcome [5] | outcome [6] | outcome [7]

CN1C(C)(C)CCCC1(C)C
inactive: outcome [1] | outcome [2] | outcome [3] | outcome [4] | outcome [5] | outcome [6] | outcome [7]

c1ccc2[nH]ccc2c1
inactive: outcome [1] | outcome [2] | outcome [3] | outcome [4] | outcome [5] | Potency [8] | outcome [7]

CC(C)=CCC/C(C)=C/CO
inactive: outcome [1] | outcome [2] | outcome [3] | outcome [4] | outcome [5] | outcome [9] | outcome [7]

NC(=O)NS(=O)(=O)c1ccc(N)cc1
inactive: outcome [1] | outcome [2] | outcome [3] | outcome [4] | outcome [5] | outcome [6] | Potency [8] | outcome [7]

COc1ccccc1Oc1c(NS(=O)(=O)c2ccc(C(C)(C)C)cc2)nc(-c2ncccn2)nc1OCCO
inactive: outcome [1] | outcome [2] | outcome [3] | outcome [4] | outcome [9] | outcome [6] | Potency [8] | outcome [7]

CC(C)=CCC[C@@](C)(O)[C@H]1CC=C(C)CC1
inactive: outcome [1] | outcome [2] | outcome [3] | outcome [4] | outcome [9] | outcome [6] | Potency [8] | outcome [7]

C[C@@H]1CCC[C@H](C)N1
inactive: outcome [1] | outcome [2] | outcome [3] | outcome [4] | outcome [5] | outcome [6] | Potency [8] | outcome [7]

Cc1ccccc1N=Nc1ccc(N=Nc2c(O)ccc3ccccc23)c(C)c1
inactive: outcome [1] | outcome [2] | outcome [3] | outcome [4] | outcome [5] | outcome [6] | Potency [8] | outcome [7]

C=CCOc1ccccc1OCC(O)CNC(C)C (configuration not stated)
inactive: outcome [1] | outcome [2] | outcome [3] | outcome [4] | outcome [5] | Potency [8] | outcome [7]

Cc1c(NC(=O)c2cccnc2)c(=O)n(-c2ccccc2)n1C
inactive: outcome [1] | outcome [2] | outcome [3] | outcome [4] | outcome [5] | outcome [6] | Potency [8] | outcome [7]

CN1C(=O)CC(c2ccccc2)C1=O (configuration not stated)
inactive: outcome [1] | outcome [2] | outcome [3] | outcome [4] | outcome [9] | outcome [6] | Potency [8] | outcome [7]

C/C=C/C(=O)N(CC)c1ccccc1C
inactive: outcome [1] | outcome [2] | outcome [3] | outcome [4] | outcome [5] | Potency [8] | outcome [7]

O=C(CCBr)N1CCN(C(=O)CCBr)CC1
inactive: outcome [1] | outcome [2] | outcome [3] | outcome [4] | outcome [5] | Potency [8] | outcome [7]

O=C1c2ccccc2S(=O)(=O)N1CCCCN1CCN(c2ncccn2)CC1
inactive: outcome [1] | outcome [2] | outcome [3] | outcome [4] | outcome [5] | outcome [6] | Potency [8] | outcome [7]

O=C(c1ccccc1)C(O)c1ccccc1 (configuration not stated)
inactive: outcome [1] | outcome [2] | outcome [3] | outcome [4] | outcome [5] | outcome [6] | Potency [8] | outcome [7]

CN[C@@H]1[C@@H](O)[C@@H](O[C@@H]2[C@H](O)[C@H](O[C@H]3OC(CN)=CC[C@H]3N)[C@@H](N)C[C@H]2N)OCC1(C)O (some centres not stated)
inactive: outcome [1] | outcome [2] | outcome [3] | outcome [4] | outcome [9] | outcome [6] | Potency [8] | outcome [7]

COc1ccc(C(=O)NCc2ccc(OCCN(C)C)cc2)cc1OC
inactive: outcome [1] | outcome [2] | outcome [3] | outcome [4] | outcome [9] | outcome [6] | Potency [8] | outcome [7]

C1CCN2C[C@@H]3C[C@@H](CN4CCCC[C@@H]34)[C@H]2C1
inactive: outcome [1] | outcome [2] | outcome [3] | outcome [4] | outcome [5] | Potency [8] | outcome [7]

NC(=O)CCCCC1CCSS1 (configuration not stated)
inactive: outcome [1] | outcome [2] | outcome [3] | outcome [4] | outcome [5] | outcome [9] | outcome [7]

C[N+](C)(C)CC(O)CC(=O)[O-] (configuration not stated)
inactive: outcome [1] | outcome [2] | outcome [3] | outcome [4] | outcome [5] | outcome [6] | Potency [8] | outcome [7]

CC1(C)S[C@@H]2[C@H](N=CN3CCCCCC3)C(=O)N2[C@H]1C(=O)O
inactive: outcome [1] | outcome [2] | outcome [3] | outcome [4] | outcome [5] | outcome [9] | outcome [7]

NCC1CCC(C(=O)Oc2ccc(CCC(=O)O)cc2)CC1 (configuration not stated)
inactive: outcome [1] | outcome [2] | outcome [3] | outcome [4] | outcome [5] | Potency [8] | outcome [7]

CCCCC1(COC(=O)CCC(=O)O)C(=O)N(c2ccccc2)N(c2ccccc2)C1=O
inactive: outcome [1] | outcome [2] | outcome [3] | outcome [4] | outcome [5] | outcome [6] | Potency [8] | outcome [7]

CCOc1ccc(C(=O)OCCN(CC)CC)cc1
inactive: outcome [1] | outcome [2] | outcome [3] | outcome [4] | outcome [5] | outcome [6] | Potency [8] | outcome [7]

CC1(C)S[C@@H]2[C@H](NC(=O)C(C(=O)O)c3ccccc3)C(=O)N2[C@H]1C(=O)O (some centres not stated)
inactive: outcome [1] | outcome [2] | outcome [3] | outcome [4] | outcome [5] | outcome [6] | Potency [8] | outcome [7]

CN1CC(=O)NC1=N
inactive: outcome [1] | outcome [2] | outcome [3] | outcome [4] | outcome [5] | outcome [6] | Potency [8] | outcome [7]

CC(=O)Oc1cccc(C)c1
inactive: outcome [1] | outcome [2] | outcome [3] | outcome [4] | outcome [9] | outcome [6] | Potency [8] | outcome [7]

CCCCCC(C)N (configuration not stated)
inactive: outcome [1] | outcome [2] | outcome [3] | outcome [4] | outcome [5] | outcome [7]

CC(=O)[C@@]1(O)CC[C@H]2[C@@H]3C[C@H](C)C4=CC(=O)C=C[C@]4(C)[C@@]3(F)[C@@H](O)C[C@@]21C
inactive: outcome [1] | outcome [2] | outcome [3] | outcome [4] | outcome [5] | outcome [7]

O=c1[nH]cnc2nc[nH]c12
inactive: outcome [1] | outcome [2] | outcome [3] | outcome [4] | outcome [5] | outcome [6] | Potency [8] | outcome [7]

O=C(O)CCC(=O)O
inactive: outcome [1] | outcome [2] | outcome [3] | outcome [4] | outcome [9] | outcome [6] | Potency [8] | outcome [7]

Cc1ccc(S(=O)(=O)NC(=O)NC2CCCCCCC2)cc1
inactive: outcome [1] | outcome [2] | outcome [3] | outcome [4] | outcome [9] | outcome [6] | Potency [8] | outcome [7]

O=C(O)COC(=O)Cc1ccccc1Nc1c(Cl)cccc1Cl
inactive: outcome [1] | outcome [2] | outcome [3] | outcome [4] | outcome [9] | outcome [6] | outcome [7]

CC(=O)Oc1cccc(O)c1
inactive: outcome [1] | outcome [2] | outcome [3] | outcome [4] | outcome [9] | outcome [6] | outcome [7]

O=C1c2ccccc2C(=O)C1c1ccc(Br)cc1
inactive: outcome [1] | outcome [3] | outcome [4] | outcome [5] | outcome [9] | outcome [6] | Potency [8] | outcome [7]

OCCN1C[C@H](O)[C@@H](O)[C@H](O)[C@H]1CO
inactive: outcome [1] | outcome [2] | outcome [3] | outcome [4] | outcome [9] | outcome [6] | outcome [7]

Cc1cc(C)nc(NS(=O)(=O)c2ccc(N)cc2)n1
inactive: outcome [1] | outcome [2] | outcome [4] | outcome [5] | outcome [9] | outcome [6] | Potency [8] | outcome [7]

C[C@@H](N)C(=O)O
inactive: outcome [1] | outcome [3] | outcome [4] | outcome [5] | outcome [9] | outcome [6] | Potency [8] | outcome [7]

Cc1ccsc1C(=CCCN1CCC[C@@H](C(=O)O)C1)c1sccc1C
inactive: outcome [1] | outcome [2] | outcome [3] | outcome [4] | Potency [8] | outcome [7]

Cc1ccc2c(c1)c1c3n2CCNC3CCC1 (configuration not stated)
inactive: outcome [1] | outcome [2] | outcome [3] | outcome [5] | outcome [9] | outcome [6] | Potency [8] | outcome [7]

CCOC(N)=O
inactive: outcome [1] | outcome [2] | outcome [3] | outcome [4] | outcome [9] | outcome [6] | Potency [8] | outcome [7]

CCCCCCCCCCOc1cc2c(=O)c(C(=O)OCC)c[nH]c2cc1OCC
inactive: outcome [1] | activity change, negative = inhibition [3] -16.6% [at 4.81 µM] | activity change, negative = cytotoxic [4] 8.44% [at 4.81 µM] | activity change, negative = cytotoxic [5] -4.32% [at 4.84 µM] | activity change, negative = cytotoxic [9] 5.74% [at 4.84 µM] | activity change, negative = cytotoxic [6] -6.98% [at 4.84 µM] | activity change, negative = cytotoxic [8] -8.08% [at 4.84 µM] | activity change, negative = cytotoxic [7] 9.52% [at 6.03 µM]

CC(N)CCCC(C)(C)O (configuration not stated)
inactive: outcome [1] | outcome [2] | outcome [3] | outcome [4] | outcome [9] | Potency [8] | outcome [7]

NC(=O)c1ccc([N+](=O)[O-])cc1Cl
inactive: outcome [1] | outcome [2] | outcome [3] | outcome [4] | outcome [9] | outcome [6] | outcome [7]

CCN(CC)S(=O)(=O)c1ccc(C(=O)O)cc1
inactive: outcome [1] | outcome [2] | outcome [3] | outcome [4] | Potency [8] | outcome [7]

C=CCNC(N)=S
inactive: outcome [1] | outcome [3] | outcome [4] | outcome [5] | outcome [9] | outcome [6] | Potency [8] | outcome [7]

CCc1nnc(NS(=O)(=O)c2ccc(N)cc2)s1
inactive: outcome [1] | outcome [2] | outcome [3] | outcome [4] | Potency [8] | outcome [7]

CC[C@H](C)[C@H](N)C(=O)O
inactive: outcome [1] | outcome [3] | outcome [4] | outcome [5] | outcome [9] | outcome [6] | Potency [8] | outcome [7]

O=C1c2cccc(O)c2C(=O)c2c(O)cccc21
inactive: outcome [1] | outcome [3] | outcome [4] | outcome [5] | outcome [9] | outcome [6] | Potency [8] | outcome [7]

CCCCCCCC(=O)OCC(O)CO (configuration not stated)
inactive: outcome [1] | outcome [3] | outcome [4] | outcome [5] | outcome [9] | outcome [6] | Potency [8] | outcome [7]

CC[N+](CC)(CC(=O)Nc1c(C)cccc1C)Cc1ccccc1
inactive: outcome [1] | outcome [2] | outcome [3] | outcome [4] | outcome [6] | Potency [8] | outcome [7]

CCOC(=O)OC(C)OC(=O)[C@@H]1N2C(=O)[C@@H](NC(=O)[C@H](N)c3ccccc3)[C@H]2SC1(C)C (some centres not stated)
inactive: outcome [1] | outcome [2] | outcome [3] | outcome [4] | outcome [9] | outcome [6] | Potency [8] | outcome [7]

— PubChem BioAssay (NCATS)
